Laboratory results: PubChem BioAssay (NCI)
Compounds without any hit were thinned out: in the full panel of roughly 79,000, 15% have a hit. No stated cut-off is given here; in the data, active means growth inhibition above about 70%; inactive means the rest.

Legend:
[1] = NCI Yeast Anticancer Drug Screen. Data for the rad50 strain (AID 155);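 further: 0% = growth of vehicle-only cultures of the same strain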; details: S. cerevisiae rad50 strain growth inhibition; at 50.0 µM; stronger effect = higher value
Outline: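 Readout: growth inhibition relative to vehicle-treated cultures. Compound exposure was carried out in a genetically defined yeast strain deficient in DNA damage repair.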

[2] = NCI Yeast Anticancer Drug Screen. Data for the mec2-1 strain (AID 157); details: S. cerevisiae mec2-1 strain, at 50.0 µM, stronger effect = higher value
Outline: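 Cells of the genetically defined mec2-1 yeast strain are incubated with test compound. Inhibition of growth is calculated against vehicle-treated controls.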

[3] = NCI Yeast Anticancer Drug Screen. Data for the sgs1 mgt1 strain (AID 161);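 further: 0% = growth of cultures given vehicle only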; details: S. cerevisiae sgs1 mgt1 strain, at 50.0 µM, stronger effect = higher value
Outline: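 Read-out: growth inhibition vs vehicle controls. Cells: mutant yeast strain deficient in DNA damage repair.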

[4] = NCI Yeast Anticancer Drug Screen. Data for the cln2 rad14 strain (AID 165);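 further: 0% = growth equal to vehicle treated cultures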; details: S. cerevisiae cln2 rad14 strain, at 50.0 µM, stronger effect = higher value
Outline: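 The screen exposed genetically defined yeast (cln2 rad14) to test compounds and scored growth inhibition relative to vehicle-treated controls.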

[5] = NCI Yeast Anticancer Drug Screen. Data for the bub3 strain (AID 167); details: S. cerevisiae bub3 mutant strain, at 50.0 µM, stronger effect = higher value
Outline: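 Readout: yeast growth inhibition, expressed relative to vehicle-only wells. The test organism is a mutant strain from a panel with lesions in DNA repair or checkpoint genes.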

[6] = NCI Yeast Anticancer Drug Screen. Data for the mlh1 rad18 strain (AID 175); details: S. cerevisiae mlh1 rad18 strain growth inhibition; at 50.0 µM; stronger effect = higher value
Outline: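 Compound-treated yeast growth, normalised to vehicle controls. Strain bears defined DNA repair mutations.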

Measured: growth inhibition

CCCCn1cnnc1NS(=O)(=O)c1cc(C)c(Cl)cc1SCC(=O)O
inactive: [1] -20.5% | [2] -5.25% | [3] 6.15% | [4] 0.4% | [5] -13.8% | [6] -5.5%

O=C1O/C(=C(\Br)c2cccc3ccccc23)c2ccccc21
inactive: [1] -18.1% | [2] -30.4% | [3] -34% | [4] 11.2% | [5] -27.6% | [6] -18.3%

CCCCC1(O)CC2CC1C(C)C2(C)C (stereo not given)
inactive: [1] 0.3% | [2] 7.75% | [3] -3.45% | [4] 22.1% | [5] 16.4% | [6] 2.5%

Clc1ccc(CSc2cnnc3c(Br)cccc23)c(Cl)c1
inactive: [1] -5.3% | [2] -11.5% | [3] -10.8% | [4] -39.2% | [5] 1.8% | [6] 0.85%

COC(=O)NC(CI)c1ccccc1 (stereo not given)
inactive: [1] 14.7% | [2] -5.8% | [3] 7.55% | [4] 8.85% | [5] -6.35% | [6] 23.9%

COc1ccc(OCC(C)(C)O)cc1
inactive: [1] -12.6% | [2] -0.4% | [3] 5.6% | [4] 0.2% | [5] -11.2% | [6] -2.55%

COC1=NC(NC2OCC(O)C(O)C2O)=C(NC(C)=O)CN1C (stereo not given)
inactive: [1] -46.5% | [2] -41.4% | [3] -20.1% | [4] -3.65% | [5] -31.7% | [6] -22.4%

CC(CCOS(C)(=O)=O)OS(C)(=O)=O (stereo not given)
inactive: [1] 8.25% | [2] -5.2% | [3] 1.25% | [4] -3.25% | [5] 8.95% | [6] -7.6%

CCC(c1ccc2oc(C)cc2c1)C(CC)c1ccc2oc(C)cc2c1 (stereo not given)
inactive: [1] -15.4% | [2] -4.9% | [3] -3.45% | [4] 13.2% | [5] 45% | [6] -23.2%

Cc1cc(=O)c2c3c(ccc2[nH]1)Oc1ccccc1O3
inactive: [1] 7.9% | [2] 5.95% | [3] 5.2% | [4] 8.45% | [5] 7.1% | [6] 13.1%

Nc1cccc(-c2nc3ccccc3[nH]2)c1
inactive: [1] -21.9% | [2] -26.4% | [3] -17.8% | [4] -9.2% | [5] -20.2% | [6] -14.6%

c1ccc(P(CCNCCP(c2ccccc2)c2ccccc2)c2ccccc2)cc1
inactive: [1] -16% | [2] 11.8% | [3] 8.6% | [4] 10.3% | [5] 2.25% | [6] 6.75%

CCC1(CC)C(=O)N(C(=O)c2ccc(C)cc2)N(C(=O)c2ccc(C)cc2)C1=O
inactive: [1] 3.65% | [2] -6.1% | [3] 14.6% | [4] 18.1% | [5] 2.8% | [6] -17.3%

S=C1N=C2c3ccccc3C2C(=S)S1 (stereo not given)
inactive: [1] -4.8% | [2] -12.8% | [3] 0% | [4] -24.9% | [5] 4.75% | [6] -7.25%

N#Cc1cc2ccccc2c2ccccc12
inactive: [1] 8.6% | [2] -4.15% | [3] 5.85% | [4] 12.3% | [5] -11.2% | [6] 18.4%

O=C(O)c1cccc(C2=CCCC2)c1
inactive: [1] 15.2% | [2] 6.1% | [3] 14.1% | [4] 10.3% | [5] -26.5% | [6] 15.7%

S=c1nn[nH]n1-c1cccc2ccccc12
inactive: [1] 4.7% | [2] 1.9% | [3] -4.65% | [4] 2.6% | [5] -10.8% | [6] -3.8%

CNC(=O)CCC(=O)O
inactive: [1] -7.25% | [2] -20.2% | [3] -7.5% | [4] -2.7% | [5] -23.4% | [6] -8.45%

Nc1ccc(-c2ccc(Nc3cc(S(=O)(=O)O)c(N)c4c3C(=O)c3ccccc3C4=O)cc2)c(S(=O)(=O)O)c1
inactive: [1] -23.9% | [2] 14.8% | [3] -32.5% | [4] 8.45% | [5] -38.1% | [6] -9.05%

COc1cc(C(c2ccc(N(Cc3ccccc3)Cc3ccccc3)cc2NC(C)=O)c2ccc(N(Cc3ccccc3)Cc3ccccc3)cc2NC(C)=O)ccc1O
inactive: [1] 2.75% | [2] 2.05% | [3] -11.4% | [4] -8.2% | [5] -5.1% | [6] 38.2%

O=C1CN(CCN2CCCCC2)CC(=O)N2Cc3ccccc3CN12
inactive: [1] -10.1% | [2] 2.85% | [3] 12.1% | [4] -1.55% | [5] 7.8% | [6] 14.2%

CC(c1ccccc1)C(OCc1ccccc1)OCc1ccccc1 (stereo not given)
inactive: [1] -17.1% | [2] 9.15% | [3] 4.55% | [4] -36.5% | [5] 22.6% | [6] 1.2%

O=c1oc(-c2ccccc2)c(-c2ccccc2)o1
inactive: [1] 43% | [2] 22.8% | [3] 21.9% | [4] -46.8% | [5] 45.6% | [6] 46.4%

CC(C)=C1C(=O)N(C)C(=O)C1C(N)=O (stereo not given)
inactive: [1] 0.1% | [2] 1.85% | [3] -15.9% | [4] -6.05% | [5] 2.85% | [6] 11.4%

CCCN=C(C(C)=O)N(C)C
inactive: [1] -1.7% | [2] 1.3% | [3] -14.9% | [4] 6.55% | [5] 24.2% | [6] 2.85%

CCOC(=O)c1c(C)c2c(n1C)CCC(C(=O)OCC)C2=O (stereo not given)
inactive: [1] -3.15% | [2] 9.4% | [3] 10.3% | [4] 11.4% | [5] 4.6% | [6] 0.45%

C1=CC2C3CSCC3C1C1CC21 (stereo not given)
inactive: [1] 7.95% | [2] -7.85% | [3] -4.4% | [4] -35.1% | [5] -17% | [6] -3.05%

O=C1NC(=O)C2(CCCCCC2)N1
inactive: [1] -23.9% | [2] -23.9% | [3] 10.1% | [4] -0.65% | [5] -4.1% | [6] -26.7%

CS(=O)(=O)OCC(O)C(O)C(OS(C)(=O)=O)C(O)COS(C)(=O)=O (stereo not given)
inactive: [1] 7.1% | [2] 1.75% | [3] -7.75% | [4] 21.3% | [5] -8.55% | [6] 7.35%

CCCc1ccc(OCC(=O)O)c(OC)c1
inactive: [1] -2.45% | [2] -1.25% | [3] 0.95% | [4] 4.4% | [5] -22.5% | [6] -7.45%

CN1CCN(CCCBr)CC1
inactive: [1] -8.85% | [2] -5.3% | [3] -24.9% | [4] -31.8% | [5] -31.9% | [6] -4.3%

CC(=O)OCC1OC(n2ccc(NC(=O)Nc3ccn(C4OC(COC(C)=O)C(OC(C)=O)C4OC(C)=O)c(=O)n3)nc2=O)C(OC(C)=O)C1OC(C)=O (stereo not given)
inactive: [1] -2.25% | [2] -11.1% | [3] 8.25% | [4] -5.35% | [5] -2.25% | [6] 10.9%

Cc1c(C)c(CN)c(C)c(C)c1CN
inactive: [1] -30.5% | [2] -47% | [3] -16.6% | [4] -24.2% | [5] -43.4% | [6] -31.7%

CSc1ccc(Nc2ncnc(N)n2)cc1
inactive: [1] 19.9% | [2] 5.6% | [3] 8.6% | [4] -1.4% | [5] 8.8% | [6] 14.6%

CC(=O)OCC1OC(N2C(S)=C(C#N)C(c3ccco3)C(C(C)=O)=C2c2ccccc2)C(OC(C)=O)C(OC(C)=O)C1OC(C)=O (stereo not given)
inactive: [1] 21.4% | [2] 15.4% | [3] -0.25% | [4] -7.4% | [5] -19.4% | [6] -6.15%

CC(CC(C(=O)Nc1ccccc1)(c1ccccc1)c1ccccc1)N(C)C (stereo not given)
inactive: [1] -0.2% | [2] -18.2% | [3] 3.55% | [4] -2.15% | [5] -5.1% | [6] 6.2%

O=C1O[C@@H]2C3COC(O)[C@](O)(O3)[C@@H]2/C1=C\c1ccc(O)cc1 (stereo not given in full)
inactive: [1] 20.1% | [2] 10.4% | [3] 8.4% | [4] 5.25% | [5] 8.45% | [6] 9.4%

COc1cc(C(=O)NNC(=O)C2CCC(=O)N2Cc2ccccc2)cc(OC)c1OC (stereo not given)
inactive: [1] 3.3% | [2] -4.6% | [3] -18% | [4] -4.45% | [5] -1.75% | [6] 28.4%

OC(c1cc(-c2ccccc2)nc2c1ccc1ccccc12)C1CCCCN1 (stereo not given)
inactive: [1] 32.5% | [2] 16.7% | [3] -17.1% | [4] 14% | [5] 11.6% | [6] 26.4%

CC1(C)OC2OC(COC(=O)c3ccccc3)C(N3C(=O)c4ccccc4C3=O)C2O1 (stereo not given)
inactive: [1] 58.2% | [2] 9% | [3] 64.1% | [4] 30.1% | [5] 40.4% | [6] 49%
